Source: article PMC5700166

Tests used:
Assay in all cases: protein-binding microarray (PBM); PBM: ~300 nM protein, 6 mM HEPES pH 7.8, 80 mM KCl, 0.5 mM EDTA, 0.5 mM EGTA, 6% glycerol, 35 ng/ul poly-dIdC, 1% milk, 1 h, room temperature; Ap Aiptasia and Nv Nematostella (sea anemones) / Co Capsaspora / Aq Amphimedon (sponge) / Dm Drosophila / Hu human; RHD is the Rel homology domain; high values mean tight binding
Details in all cases: dsDNA, one strand shown
GST-Ap-NF-kB RHD = molecular target: T1, GST-Ap-NF-kB RHD (Exaiptasia pallida (Aiptasia), UniProt A0A913YAJ5 2-422)
T1 sequence: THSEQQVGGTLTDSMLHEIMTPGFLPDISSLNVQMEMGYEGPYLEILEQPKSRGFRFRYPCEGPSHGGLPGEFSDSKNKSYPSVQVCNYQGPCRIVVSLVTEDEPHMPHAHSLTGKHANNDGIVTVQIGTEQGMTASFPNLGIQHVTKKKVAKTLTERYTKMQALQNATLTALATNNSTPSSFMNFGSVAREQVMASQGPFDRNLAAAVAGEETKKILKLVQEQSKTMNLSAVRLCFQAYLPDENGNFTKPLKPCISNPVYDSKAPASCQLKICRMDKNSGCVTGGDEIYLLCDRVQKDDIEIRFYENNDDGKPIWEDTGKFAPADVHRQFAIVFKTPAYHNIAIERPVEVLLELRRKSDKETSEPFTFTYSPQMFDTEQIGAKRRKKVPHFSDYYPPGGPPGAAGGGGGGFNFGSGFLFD

[1] = molecular target: T2, GST-Nv-NF-kB (Cys allele) (Nematostella vectensis, UniProt E5G601 2-411)
T2 sequence: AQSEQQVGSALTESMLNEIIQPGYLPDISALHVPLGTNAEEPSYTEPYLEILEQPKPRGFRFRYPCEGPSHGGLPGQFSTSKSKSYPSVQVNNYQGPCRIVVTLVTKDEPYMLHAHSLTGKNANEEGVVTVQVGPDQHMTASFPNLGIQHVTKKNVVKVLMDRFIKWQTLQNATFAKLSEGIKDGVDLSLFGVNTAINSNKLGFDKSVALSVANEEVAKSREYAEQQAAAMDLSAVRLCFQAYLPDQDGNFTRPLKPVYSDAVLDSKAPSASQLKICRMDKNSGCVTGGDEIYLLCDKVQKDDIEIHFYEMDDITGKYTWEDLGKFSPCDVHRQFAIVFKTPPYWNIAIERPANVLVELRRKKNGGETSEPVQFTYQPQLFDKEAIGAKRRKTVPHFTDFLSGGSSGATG

GST-Co-NF-kB = molecular target: T3, GST-Co-NF-kB (Capsaspora owczarzaki, UniProt F1ARL5 200-546)
T3 sequence: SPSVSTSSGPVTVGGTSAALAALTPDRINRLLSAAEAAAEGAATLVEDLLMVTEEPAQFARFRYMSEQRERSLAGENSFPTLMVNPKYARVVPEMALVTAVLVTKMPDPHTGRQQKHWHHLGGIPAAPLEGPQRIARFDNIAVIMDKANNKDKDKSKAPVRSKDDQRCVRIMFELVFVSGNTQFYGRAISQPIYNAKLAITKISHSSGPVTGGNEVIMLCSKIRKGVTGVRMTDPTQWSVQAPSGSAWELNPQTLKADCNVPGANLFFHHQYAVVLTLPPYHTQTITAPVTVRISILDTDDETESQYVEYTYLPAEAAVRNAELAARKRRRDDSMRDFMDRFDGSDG

GST-Dm-Relish = molecular target: T4, GST-Dm-Relish (Drosophila melanogaster, UniProt Q94527 99-473)
T4 sequence: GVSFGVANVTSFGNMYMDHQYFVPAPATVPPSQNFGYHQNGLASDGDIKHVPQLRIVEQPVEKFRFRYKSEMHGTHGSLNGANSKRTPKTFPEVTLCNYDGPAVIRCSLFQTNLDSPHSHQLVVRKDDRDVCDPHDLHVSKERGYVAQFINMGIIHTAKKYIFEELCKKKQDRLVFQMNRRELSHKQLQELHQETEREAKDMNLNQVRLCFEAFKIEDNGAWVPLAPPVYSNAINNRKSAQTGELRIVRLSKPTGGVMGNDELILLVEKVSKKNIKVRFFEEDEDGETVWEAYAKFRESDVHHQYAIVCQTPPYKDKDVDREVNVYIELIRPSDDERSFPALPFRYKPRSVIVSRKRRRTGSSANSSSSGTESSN

GST-Aq-NF-kB = molecular target: T5, GST-Aq-NF-kB (Amphimedon queenslandica, UniProt A9Y5G7 2-389)
T5 sequence: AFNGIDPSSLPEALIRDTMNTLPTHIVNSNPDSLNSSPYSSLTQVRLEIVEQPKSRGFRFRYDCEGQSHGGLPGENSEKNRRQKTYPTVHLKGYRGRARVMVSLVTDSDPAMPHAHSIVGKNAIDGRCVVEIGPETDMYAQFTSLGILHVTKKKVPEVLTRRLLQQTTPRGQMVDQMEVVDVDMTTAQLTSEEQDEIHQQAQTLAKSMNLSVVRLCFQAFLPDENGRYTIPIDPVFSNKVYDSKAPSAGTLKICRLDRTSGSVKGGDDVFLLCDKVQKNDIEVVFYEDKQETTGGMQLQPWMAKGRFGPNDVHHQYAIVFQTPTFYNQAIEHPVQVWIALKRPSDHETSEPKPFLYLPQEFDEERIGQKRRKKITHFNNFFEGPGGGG

Row | Sequence | binding signal (GST-Ap-NF-kB RHD) | binding signal [1] | binding signal (GST-Co-NF-kB) | binding signal (GST-Dm-Relish) | binding signal (GST-Aq-NF-kB)
1 | CCGATTAACATCACTTGGGAAACTGATGTTAATCGGGTCTTGATTCGCTTGACGCTGCTG | 1.38 z-score | 2.05 z-score | 2.44 z-score | 1.01 z-score | 1.18 z-score
2 | CCGATTAACATCAATACACCCCCTGATGTTAATCGGGTCTTGATTCGCTTGACGCTGCTG | 3.75 z-score | 2.95 z-score | 4.19 z-score | 3.33 z-score | 3.5 z-score
3 | CCGATTAACATCAAAAAGGGAAATGATGTTAATCGGGTCTTGATTCGCTTGACGCTGCTG | 2.59 z-score | 5.91 z-score | 1.33 z-score | 1.31 z-score | 4.54 z-score
4 | CCGATTAACATCAGGGGCGCCCCTGATGTTAATCGGGTCTTGATTCGCTTGACGCTGCTG | 7.03 z-score | 5.37 z-score | 3 z-score | 6.07 z-score | 8.59 z-score
5 | CCGATTAACATCAGGGGACACCCTGATGTTAATCGGGTCTTGATTCGCTTGACGCTGCTG | 5.89 z-score | 4.47 z-score | 3.91 z-score | 7.15 z-score | 6.52 z-score
6 | CCGATTAACATCAGGGGGGGACCTGATGTTAATCGGGTCTTGATTCGCTTGACGCTGCTG | 7.43 z-score | 4.15 z-score | 5.99 z-score | 4.96 z-score | 5.51 z-score
7 | CCGATTAACATCAGGGGAGGAAATGATGTTAATCGGGTCTTGATTCGCTTGACGCTGCTG | 3.45 z-score | 4.2 z-score | 7.38 z-score | 1.91 z-score | 3.51 z-score
8 | CCGATTAACATCAATATAGTCCCTGATGTTAATCGGGTCTTGATTCGCTTGACGCTGCTG | 5.51 z-score | 4.77 z-score | 1.15 z-score | 1.16 z-score | 3.69 z-score
9 | CCGATTAACATCAGGTTTTCCCATGATGTTAATCGGGTCTTGATTCGCTTGACGCTGCTG | 3.58 z-score | 3.91 z-score | 4.33 z-score | 5.47 z-score | 4.82 z-score
10 | CCGATTAACATCAGGGTAAAACCTGATGTTAATCGGGTCTTGATTCGCTTGACGCTGCTG | 1.98 z-score | 3.16 z-score | 1.9 z-score | 3.45 z-score | 6.02 z-score
